Reference: the supplement of paper PMC3334620
Over roughly 33,000 sequences, “E-score (-0.5 to 0.5)” has its median near -0.012; the highest 2% begin near 0.27. Shown is part of a subset that was picked to be rich in the highest values.

Each sequence was assayed against T1, Vhr1 (UniProt P40522) (assay: PBM E-score (8-mer binding enrichment) (E-score (-0.5 to 0.5)); higher = stronger / more preferred TF binding). Conditions: protein concentration: 200 nM; construct: GST-full length.
T1 sequence: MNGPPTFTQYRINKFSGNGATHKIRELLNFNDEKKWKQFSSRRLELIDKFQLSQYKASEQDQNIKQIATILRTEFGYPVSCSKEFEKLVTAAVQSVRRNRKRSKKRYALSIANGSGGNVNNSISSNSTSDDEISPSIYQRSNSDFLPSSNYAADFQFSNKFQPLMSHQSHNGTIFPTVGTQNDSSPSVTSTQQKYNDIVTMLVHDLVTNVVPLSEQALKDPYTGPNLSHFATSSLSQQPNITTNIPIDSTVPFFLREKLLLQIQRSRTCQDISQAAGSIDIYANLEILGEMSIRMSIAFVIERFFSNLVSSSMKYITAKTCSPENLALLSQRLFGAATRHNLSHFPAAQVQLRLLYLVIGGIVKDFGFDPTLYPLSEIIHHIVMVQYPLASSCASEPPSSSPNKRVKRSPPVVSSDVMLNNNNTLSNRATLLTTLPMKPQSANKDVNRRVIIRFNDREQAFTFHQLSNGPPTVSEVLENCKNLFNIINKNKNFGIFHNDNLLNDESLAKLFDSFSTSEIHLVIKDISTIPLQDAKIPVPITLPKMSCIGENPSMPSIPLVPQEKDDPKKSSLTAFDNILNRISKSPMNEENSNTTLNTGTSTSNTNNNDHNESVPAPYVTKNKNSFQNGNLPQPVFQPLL
Method: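 Universal 'all 10-mer' protein binding microarrays (Agilent AMADID 015681) probed with GST-tagged S. cerevisiae TFs (full-length or DBD) made by in vitro transcription/translation (PURExpress), about 100-200 nM. Bound TF was detected with fluorescent anti-GST. Each ungapped 8-mer (which stands for itself and its reverse complement) is scored by the PBM enrichment score (E-score), a modified Wilcoxon-Mann-Whitney statistic from -0.5 to +0.5, computed with the Universal PBM Analysis Suite. Scale: above 0.35 generally sequence-specific binding.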

Row | Sequence | PBM E-score
1 | CTACGCCC | 0.0207
2 | AACACAGG | 0.0235
3 | ACCGACTC | 0.34
4 | AGTCAGGC | 0.404
5 | CTAATCAC | 0.27
6 | CACTGCGG | 0.213
7 | CCAGGCAA | -0.034
8 | GTCGTCTA | -0.0586
9 | GTGGGGTA | 0.22
10 | GTGAATCA | 0.394
11 | ATATATAG | 0.132
12 | AGCGACTC | 0.314
13 | TGGTTCAA | 0.289
14 | GTAGCTCA | 0.0143
15 | GTCCAGCA | -0.0682
16 | ACTCGCTC | 0.282
17 | CTCCCTAA | -0.107
18 | ACAATATG | 0.325
19 | CAAGTCAG | 0.208
20 | CCGGCTCA | 0.0508
21 | AGATCGAC | -0.0907
22 | CTGATGAC | 0.19
23 | AGTCATCA | 0.439
24 | GATTATAC | 0.213
25 | CTGCACAC | 0.045

Row | Sequence | PBM E-score
26 | ACAATATC | 0.0645
27 | ATAGCAAG | 0.161
28 | ACGAGTCG | 0.322
29 | AGACTCCG | 0.225
30 | CACTCGTA | -0.0431
31 | ATAAGAAG | -0.11
32 | CGGACTAC | 0.0519
33 | CGTAGTAA | -0.095
34 | CTTCTGCA | -0.194
35 | AGAGAAGA | -0.148
36 | GATCATGC | 0.0952
37 | AATGATTA | 0.304
38 | TAACCTAA | -0.187
39 | ACGACTGC | -0.0133
40 | CTACATAC | 0.0864
41 | CCCCCTCC | -0.0898
42 | CCATGAGA | 0.191
43 | AGTGAGTG | 0.00138
44 | CGAGTCAG | 0.429
45 | ACAGAGTC | 0.296
46 | TAGTTATA | 0.00574
47 | CACCAGCC | 0.143
48 | GGGACTAA | -0.209
49 | GGTGCTAA | -0.166
50 | GTCACTCA | 0.325

Row | Sequence | PBM E-score
51 | GATTCCGC | 0.216
52 | AGAACTGA | -0.183
53 | GGTAGCGA | -0.0248
54 | CGCACCAG | 0.302
55 | ATGGTTCC | 0.318
56 | GCAATTCC | -0.163
57 | CAATCATG | 0.289
58 | GCGACTCC | 0.414
59 | AATCACAG | 0.27
60 | AGCGCACA | 0.00461
61 | CAATCAAG | 0.00756
62 | CGTGAGAC | 0.0393
63 | TACTCACA | 0.285
64 | TCTCACCA | 0.0878
65 | TAGTTAAA | 0.0419
66 | GAGACTAA | -0.00777
67 | CAGAGTTC | -0.0458
68 | CACCGCCC | 0.293
69 | TCTAGAAA | -0.272
70 | GGTGCACA | 0.0381
71 | GCATCACC | -0.0259
72 | ACTAGTCC | 0.133
73 | ATATTATA | 0.058
74 | AGCGCGCG | 0.0844
75 | ACGACCCT | -0.139

Row | Sequence | PBM E-score
76 | ACTACAAG | -0.00586
77 | GAATCATC | 0.437
78 | CACACAGC | 0.307
79 | CATGATTC | 0.424
80 | GGACTAAC | -0.00735
81 | ACCATAGT | 0.0959
82 | AGGAGGGC | -0.11
83 | GAATTTGC | -0.0954
84 | ACACTCAG | -0.0414
85 | GCGACTTA | -0.104
86 | CGTCATAC | 0.189
87 | GCCACTCC | 0.205
88 | GGTAGTAA | -0.193
89 | AAATGCGA | -0.00728
90 | AGTCGACA | 0.197
91 | ATTAGCTA | 0.0108
92 | TATCAACA | 0.172
93 | CCCAACCC | 0.118
94 | ACACTGCA | 0.0651
95 | GGCGGGGA | 0.409
96 | CCTCATGA | 0.0599
97 | GCGGGCTA | -0.119
98 | AGCCATGC | 0.128
99 | AGTCGGTA | -0.0272
100 | CCTCCCAA | -0.246

Row | Sequence | PBM E-score
101 | GATCATAC | 0.114
102 | AAAATAAT | 0.0747
103 | ATGCTCAA | -0.0744
104 | TAGGAGCA | -0.0685
105 | GCCCACCC | 0.284
106 | CATACTCG | 0.18
107 | ATACATAT | 0.367
108 | AGTCTGCC | 0.0302
109 | GCAGCAAC | 0.126
110 | GGCCACTA | -0.00131
111 | CTTAACCC | -0.213
112 | GGCAGACA | -0.0678
113 | ACTGAGTG | 0.0665
114 | ACTAAAAT | -0.0643
115 | GCACCCAA | -0.0528
116 | TACTCCTA | 0.123
117 | AATAGTCT | -0.0519
118 | CGGAGTCC | 0.324
119 | CCCTAGCC | -0.184
120 | ACTCGGAG | 0.29
121 | ACACAGCC | 0.232
122 | CATTCACA | 0.00907
123 | GCCGCCAC | -0.0771
124 | TCGCGCAA | 0.0709
125 | AGTGACAA | 0.0325

Row | Sequence | PBM E-score
126 | GAACTAGC | -0.118
127 | ACCTTGCG | -0.0156
128 | ACACACAA | 0.226
129 | CAACCATC | 0.0512
130 | ACGATTAG | 0.045
131 | GACTCAAC | 0.42
132 | AGGCCCGG | -0.234
133 | CATGTTGC | 0.0935
134 | GCACCGAC | 0.0173
135 | CCTCCCCA | 0.28
136 | CACGAGTA | 0.0881
137 | CTCACCCC | 0.318
138 | CGCCTATA | -0.135
139 | CCTGTGCA | -0.0814
140 | ACAGCTCC | 0.0267
141 | ACCCCTGA | 0.143
142 | AACGACTA | 0.0488
143 | GGACTCCA | 0.13
144 | GGGCTTGA | -0.125
145 | AGAATCAC | 0.228
146 | CCTACACG | -0.0152
147 | TAGCACAA | -0.0198
148 | ACAGTCAC | 0.242
149 | CAAGTCAC | 0.284
150 | ACTCGCGA | 0.227

Row | Sequence | PBM E-score
151 | CGTGCTAA | -0.201
152 | ACACATGG | 0.215
153 | ACATATCG | 0.191
154 | AGTCACTC | 0.428
155 | CGGAGGAC | 0.00537
156 | CCTGACAA | 0.0179
157 | AGATTCCA | 0.00955
158 | AATCATAT | 0.296
159 | GTCATGTA | 0.141
160 | AGGACTGC | -0.19
161 | AGGTCACC | -0.16
162 | CCAGTCAG | 0.0854
163 | AGTCACAC | 0.415
164 | AAATCACA | 0.0215
165 | ACCGACTG | 0.177
166 | GTCGCGAA | 0.0553
167 | CGTCGACG | 0.161
168 | AGCTGACC | 0.116
169 | CGTCCTAG | -0.181
170 | CAGACTCC | -0.0111
171 | ACCTCGAC | -0.00505
172 | ATACTATC | 0.128
